In PubChem BioAssay (NCATS):
Results filed as inconclusive are left out. Activity calls are given as the source filed them. The call rests on the fitted dose curve; in most records, active means well fitted cell-killing curve with a large enough effect; inconclusive means small, poorly fitted or top-dose-only effect; inactive means flat fitted curve, though single readings scatter.

Experiment: Cellular viability qHTS for adrenocortical cancer (ACC) cell line NCI-H295R (AID 1963990); further: nearly all actives have a fitted effect of over 60% in size;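 on activity change, negative = viability loss: 0% = DMSO only wells and -100% = full killing with cytotoxic reference compound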
Conditions: CellTiter-Glo ATP luminescence, 48 h; series mostly up to 46.1 µM; activity change, negative = viability loss: at the top concentration
Procedure, shortened: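 CellTiter-Glo ATP luminescence, read 48 h after compound addition, measured viability of NCI-H295R adrenocortical cells grown serum-free with ITS. Final concentrations spanned up to 46 uM. Data normalized to DMSO and doxorubicin, fitted for IC50 and maximal response.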

SMILES	activity change, negative = viability loss	Potency
NC(=O)NC1NC(=O)NC1=O (stereo not given)	8.16% (inactive)	–
O=c1[nH]c(=O)c2ccccc2o1	-18.3% (inactive)	–
NS(=O)(=O)c1ccc(NC(=O)CCC(=O)O)cc1	10.8% (inactive)	–
CN1Cc2cc(C(=O)N3CCC(C4CCNCC4)CC3)ccc2N[C@@H](CC(=O)O)C1=O	4.11% (inactive)	–
OC[C@H]1O[C@@H](n2cnc3c2NC=NC[C@H]3O)C[C@@H]1O	0.245% (inactive)	–
O=C(Oc1ccccc1)c1ccccc1O	-1.19% (inactive)	–
CCCCCCCCCCOc1cc2c(=O)c(C(=O)OCC)c[nH]c2cc1OCC	-5.4% [at 3.81 µM] (inactive)	–
CCNC(=O)/C=C/c1cccc(Br)c1	-4.91% (inactive)	–
CC[C@@]1(c2ccccc2)NC(=O)N(C)C1=O	11.9% (inactive)	–
FC(F)(F)C(Cl)Br (stereo not given)	-23.4% (inactive)	–
C[C@H]1[C@H](NC(=O)/C(=N/OC(C)(C)C(=O)O)c2csc(N)n2)C(=O)N1S(=O)(=O)O (stereo in doubt)	1.56% (inactive)	–
O=C(O)c1ccc(S(=O)(=O)N(Cl)Cl)cc1	3.36% (inactive)	–
O=C(O)CCCCCCCC(=O)O	-6.34% (inactive)	–
CC1CCN(CCCC(=O)c2ccc(F)cc2)CC1	4.76% (inactive)	–
CC(=O)Nc1ccccc1	5.41% (inactive)	–
CCOc1ccc(NC(C)=O)cc1	3.89% (inactive)	–
CCn1ccc(NS(=O)(=O)c2ccc(N)cc2)nc1=O	-13.3% (inactive)	–
O=C(Nc1ccc(Cl)cc1)Nc1ccc(Cl)c(Cl)c1	–	4.11 µM (active)
CCCN(CCC)S(=O)(=O)c1ccc(C(=O)O)cc1	-17.6% (inactive)	–
CC(=O)Nc1ncc([N+](=O)[O-])s1	-7.32% (inactive)	–

SMILES	activity change, negative = viability loss	Potency
CC(C)CCCC(C)N (stereo not given)	1.71% (inactive)	–
CC[C@H]1OC(=O)[C@H](C)[C@@H](O[C@H]2C[C@@](C)(OC)[C@@H](O)[C@H](C)O2)[C@H](C)[C@@H](O[C@@H]2O[C@H](C)C[C@H](N(C)C)[C@H]2O)[C@](C)(O)C[C@@H](C)CN(C)[C@H](C)[C@@H](O)[C@]1(C)O	0.777% (inactive)	–
NC(N)=NS(=O)(=O)c1ccc(N)cc1	1.13% (inactive)	–
CC(C)=CCC/C(C)=C/CC/C(C)=C/CCC(=O)OC/C=C(\C)CCC=C(C)C	-4.45% (inactive)	–
Cn1c(=O)c2[nH]cnc2n(C)c1=O	–	inactive
Cc1sccc1Br	-11.2% (inactive)	–
CCC(=O)Nc1ccc(O)cc1	0.596% (inactive)	–
C/C=C/C(=O)N(CC)c1ccccc1C	-7.73% (inactive)	–
Nc1nc(=O)n([C@@H]2O[C@H](CO)[C@@H](O)[C@@H]2F)cc1I	-0.749% (inactive)	–
CN(C)C(=O)c1cc2cnc(Nc3ccc(N4CCNCC4)cn3)nc2n1C1CCCC1	0.361% (inactive)	–
CCn1cc(C(=O)O)c(=O)c2cnc(N3CCCC3)nc21	-14.1% [at 9.17 µM] (inactive)	–
Cc1cccc(C)c1NC(=O)c1ccccc1C(=O)O	9.36% (inactive)	–
O=C(NCN1CCOCC1)c1cnccn1	3.44% (inactive)	–
CN1[C@@H]2CC[C@H]1CC(OC(=O)c1c[nH]c3ccccc13)C2 (stereo not given in full)	0.245% (inactive)	–
CNc1c2c(nn1C)CCCC2	-1.87% (inactive)	–
O=C1NCC2(CCN(CCc3ccccc3)CC2)O1	-4.55% (inactive)	–
[O-][n+]1cccc(/C(Cl)=N/OC[C@@H](O)CN2CCCCC2)c1	-0.0832% (inactive)	–
O=C(O)C(=O)Nc1cccc(-c2nn[nH]n2)c1	–	inactive
OC1(c2ccc(Cl)cc2)CCNCC1	-1.77% (inactive)	–
Cc1cccc(-c2nn3c(c2-c2ccnc4ccc(C(N)=O)cc24)CCC3)n1	3.27% (inactive)	–
